Experimental data from ChEMBL document CHEMBL1961873, “Compounds: GSK PKIS; Assays: Nanosyn kinase panel” (2012).

What was measured:
[1] = target: Calcium/calmodulin-dependent protein kinase type II subunit alpha (Homo sapiens) (UniProt Q9UQM7); settings: at 1 µM;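 note: reported value is a mean percent inhibition of CAMK2A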
[2] = target: Calcium/calmodulin-dependent protein kinase type II subunit delta (Homo sapiens) (UniProt Q13557); settings: at 0.1 µM
[3] = target: Calcium/calmodulin-dependent protein kinase type II subunit delta (Homo sapiens) (UniProt Q13557); settings: at 1 µM
[4] = target: T1, Calcium/calmodulin-dependent protein kinase type IV (Homo sapiens) (UniProt Q16566); settings: at 0.1 µM
T1 sequence (whole entry): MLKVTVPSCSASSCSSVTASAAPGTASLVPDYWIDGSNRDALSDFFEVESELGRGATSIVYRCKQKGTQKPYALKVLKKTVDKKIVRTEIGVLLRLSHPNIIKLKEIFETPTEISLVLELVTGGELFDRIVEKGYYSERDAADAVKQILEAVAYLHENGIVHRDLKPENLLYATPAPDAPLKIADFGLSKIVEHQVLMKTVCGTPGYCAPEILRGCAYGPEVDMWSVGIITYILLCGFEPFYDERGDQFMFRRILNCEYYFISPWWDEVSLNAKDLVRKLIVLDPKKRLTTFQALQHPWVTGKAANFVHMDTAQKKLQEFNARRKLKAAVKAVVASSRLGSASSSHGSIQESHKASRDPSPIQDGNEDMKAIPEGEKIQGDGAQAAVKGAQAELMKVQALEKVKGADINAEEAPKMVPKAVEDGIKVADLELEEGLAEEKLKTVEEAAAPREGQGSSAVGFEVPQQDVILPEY

[5] = target: T1, Calcium/calmodulin-dependent protein kinase type IV (Homo sapiens); settings: at 1 µM
[6] = target: T2, Serine/threonine-protein kinase Chk1 (Homo sapiens) (UniProt O14757); settings: at 0.1 µM
T2 sequence (whole entry): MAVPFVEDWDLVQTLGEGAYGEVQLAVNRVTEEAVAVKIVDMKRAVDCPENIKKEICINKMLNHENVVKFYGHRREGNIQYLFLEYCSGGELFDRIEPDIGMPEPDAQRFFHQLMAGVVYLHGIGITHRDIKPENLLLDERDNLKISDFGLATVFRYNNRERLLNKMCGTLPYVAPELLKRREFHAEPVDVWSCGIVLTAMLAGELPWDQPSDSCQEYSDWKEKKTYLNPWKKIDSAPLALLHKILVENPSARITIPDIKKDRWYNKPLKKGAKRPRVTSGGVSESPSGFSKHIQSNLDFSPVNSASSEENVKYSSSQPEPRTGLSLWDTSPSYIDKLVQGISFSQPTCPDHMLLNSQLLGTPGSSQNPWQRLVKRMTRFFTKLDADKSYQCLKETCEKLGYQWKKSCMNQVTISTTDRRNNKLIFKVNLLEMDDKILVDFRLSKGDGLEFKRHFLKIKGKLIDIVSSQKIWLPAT

[7] = target: T2, Serine/threonine-protein kinase Chk1 (Homo sapiens); settings: at 1 µM
[8] = target: Serine/threonine-protein kinase Chk2 (Homo sapiens) (UniProt O96017); settings: at 0.1 µM
[9] = target: Serine/threonine-protein kinase Chk2 (Homo sapiens) (UniProt O96017); settings: at 1 µM
[10] = target: Death-associated protein kinase 1 (Homo sapiens) (UniProt P53355); settings: at 0.1 µM
[11] = target: Death-associated protein kinase 1 (Homo sapiens) (UniProt P53355); settings: at 1 µM
[12] = target: T3, Serine/threonine-protein kinase DCLK2 (Homo sapiens) (UniProt Q8N568); settings: at 0.1 µM
T3 sequence (whole entry): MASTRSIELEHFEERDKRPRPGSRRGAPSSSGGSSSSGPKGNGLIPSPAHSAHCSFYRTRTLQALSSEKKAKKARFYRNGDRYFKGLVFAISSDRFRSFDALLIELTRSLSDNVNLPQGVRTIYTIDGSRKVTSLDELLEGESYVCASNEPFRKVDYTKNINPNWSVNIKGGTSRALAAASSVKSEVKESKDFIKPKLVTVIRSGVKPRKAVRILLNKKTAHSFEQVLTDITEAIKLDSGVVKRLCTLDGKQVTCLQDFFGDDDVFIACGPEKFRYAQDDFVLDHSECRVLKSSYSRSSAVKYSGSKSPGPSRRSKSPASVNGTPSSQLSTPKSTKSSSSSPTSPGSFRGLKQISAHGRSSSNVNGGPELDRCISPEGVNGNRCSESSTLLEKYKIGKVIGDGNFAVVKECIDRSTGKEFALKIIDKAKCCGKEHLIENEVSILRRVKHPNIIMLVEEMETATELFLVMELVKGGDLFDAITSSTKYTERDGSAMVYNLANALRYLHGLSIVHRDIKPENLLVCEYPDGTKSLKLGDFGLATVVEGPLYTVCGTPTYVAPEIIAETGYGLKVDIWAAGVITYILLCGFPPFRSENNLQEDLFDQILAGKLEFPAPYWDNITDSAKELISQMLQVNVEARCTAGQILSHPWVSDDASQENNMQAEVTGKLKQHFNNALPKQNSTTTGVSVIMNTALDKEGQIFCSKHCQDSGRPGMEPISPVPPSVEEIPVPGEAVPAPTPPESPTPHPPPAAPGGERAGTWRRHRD

[13] = target: T3, Serine/threonine-protein kinase DCLK2 (Homo sapiens); settings: at 1 µM
[14] = target: MAP kinase-activated protein kinase 2 (Homo sapiens) (UniProt P49137); settings: at 0.1 µM
[15] = target: MAP kinase-activated protein kinase 2 (Homo sapiens) (UniProt P49137); settings: at 1 µM
[16] = target: MAP kinase-activated protein kinase 3 (Homo sapiens) (UniProt Q16644); settings: at 0.1 µM
[17] = target: MAP kinase-activated protein kinase 3 (Homo sapiens) (UniProt Q16644); settings: at 1 µM
[18] = target: Serine/threonine-protein kinase MARK1 (Homo sapiens) (UniProt Q9P0L2); settings: at 0.1 µM
[19] = target: Serine/threonine-protein kinase MARK1 (Homo sapiens) (UniProt Q9P0L2); settings: at 1 µM
[20] = target: MAP/microtubule affinity-regulating kinase 3 (Homo sapiens) (UniProt P27448); settings: at 0.1 µM;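 note: mean percent inhibition of MARK3 kinase activity, measured within the GSK PKIS screening panel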
MAP/microtubule affinity-regulating kinase 3 (Homo sapiens), sequence (P27448 whole entry, looked up): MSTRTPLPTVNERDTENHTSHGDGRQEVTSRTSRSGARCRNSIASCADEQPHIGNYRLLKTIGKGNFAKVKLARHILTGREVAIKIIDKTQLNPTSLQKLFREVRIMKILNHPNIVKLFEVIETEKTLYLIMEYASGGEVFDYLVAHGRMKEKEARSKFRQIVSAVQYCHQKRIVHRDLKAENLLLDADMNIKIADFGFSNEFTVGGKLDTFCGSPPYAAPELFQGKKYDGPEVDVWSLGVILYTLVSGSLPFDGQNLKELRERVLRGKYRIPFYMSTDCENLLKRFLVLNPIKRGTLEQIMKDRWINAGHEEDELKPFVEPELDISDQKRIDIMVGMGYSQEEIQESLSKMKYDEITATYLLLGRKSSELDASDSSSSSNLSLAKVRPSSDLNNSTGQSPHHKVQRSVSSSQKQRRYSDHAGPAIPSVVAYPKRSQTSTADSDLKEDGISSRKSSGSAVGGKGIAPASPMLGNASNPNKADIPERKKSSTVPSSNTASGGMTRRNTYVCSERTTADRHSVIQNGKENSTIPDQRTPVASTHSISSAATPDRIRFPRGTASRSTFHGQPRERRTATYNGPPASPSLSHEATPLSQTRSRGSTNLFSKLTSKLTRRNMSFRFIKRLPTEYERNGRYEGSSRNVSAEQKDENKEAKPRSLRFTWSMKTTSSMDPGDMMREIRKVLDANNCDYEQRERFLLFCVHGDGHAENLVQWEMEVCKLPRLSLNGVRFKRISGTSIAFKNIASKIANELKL

Calcium/calmodulin-dependent protein kinase type II subunit alpha (Homo sapiens), sequence (Q9UQM7 whole entry): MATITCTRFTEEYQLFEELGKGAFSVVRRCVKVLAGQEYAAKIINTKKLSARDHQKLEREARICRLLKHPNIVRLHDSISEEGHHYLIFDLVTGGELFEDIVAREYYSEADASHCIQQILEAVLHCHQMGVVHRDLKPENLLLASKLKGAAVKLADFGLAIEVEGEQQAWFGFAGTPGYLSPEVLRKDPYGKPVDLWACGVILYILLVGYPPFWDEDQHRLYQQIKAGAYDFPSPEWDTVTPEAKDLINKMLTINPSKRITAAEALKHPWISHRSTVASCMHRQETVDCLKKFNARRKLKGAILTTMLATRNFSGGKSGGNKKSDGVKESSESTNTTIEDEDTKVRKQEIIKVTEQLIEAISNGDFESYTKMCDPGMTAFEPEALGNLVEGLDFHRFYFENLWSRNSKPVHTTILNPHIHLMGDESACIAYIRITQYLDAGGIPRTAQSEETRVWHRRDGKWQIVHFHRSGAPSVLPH
Death-associated protein kinase 1 (Homo sapiens), sequence (P53355 whole entry, looked up): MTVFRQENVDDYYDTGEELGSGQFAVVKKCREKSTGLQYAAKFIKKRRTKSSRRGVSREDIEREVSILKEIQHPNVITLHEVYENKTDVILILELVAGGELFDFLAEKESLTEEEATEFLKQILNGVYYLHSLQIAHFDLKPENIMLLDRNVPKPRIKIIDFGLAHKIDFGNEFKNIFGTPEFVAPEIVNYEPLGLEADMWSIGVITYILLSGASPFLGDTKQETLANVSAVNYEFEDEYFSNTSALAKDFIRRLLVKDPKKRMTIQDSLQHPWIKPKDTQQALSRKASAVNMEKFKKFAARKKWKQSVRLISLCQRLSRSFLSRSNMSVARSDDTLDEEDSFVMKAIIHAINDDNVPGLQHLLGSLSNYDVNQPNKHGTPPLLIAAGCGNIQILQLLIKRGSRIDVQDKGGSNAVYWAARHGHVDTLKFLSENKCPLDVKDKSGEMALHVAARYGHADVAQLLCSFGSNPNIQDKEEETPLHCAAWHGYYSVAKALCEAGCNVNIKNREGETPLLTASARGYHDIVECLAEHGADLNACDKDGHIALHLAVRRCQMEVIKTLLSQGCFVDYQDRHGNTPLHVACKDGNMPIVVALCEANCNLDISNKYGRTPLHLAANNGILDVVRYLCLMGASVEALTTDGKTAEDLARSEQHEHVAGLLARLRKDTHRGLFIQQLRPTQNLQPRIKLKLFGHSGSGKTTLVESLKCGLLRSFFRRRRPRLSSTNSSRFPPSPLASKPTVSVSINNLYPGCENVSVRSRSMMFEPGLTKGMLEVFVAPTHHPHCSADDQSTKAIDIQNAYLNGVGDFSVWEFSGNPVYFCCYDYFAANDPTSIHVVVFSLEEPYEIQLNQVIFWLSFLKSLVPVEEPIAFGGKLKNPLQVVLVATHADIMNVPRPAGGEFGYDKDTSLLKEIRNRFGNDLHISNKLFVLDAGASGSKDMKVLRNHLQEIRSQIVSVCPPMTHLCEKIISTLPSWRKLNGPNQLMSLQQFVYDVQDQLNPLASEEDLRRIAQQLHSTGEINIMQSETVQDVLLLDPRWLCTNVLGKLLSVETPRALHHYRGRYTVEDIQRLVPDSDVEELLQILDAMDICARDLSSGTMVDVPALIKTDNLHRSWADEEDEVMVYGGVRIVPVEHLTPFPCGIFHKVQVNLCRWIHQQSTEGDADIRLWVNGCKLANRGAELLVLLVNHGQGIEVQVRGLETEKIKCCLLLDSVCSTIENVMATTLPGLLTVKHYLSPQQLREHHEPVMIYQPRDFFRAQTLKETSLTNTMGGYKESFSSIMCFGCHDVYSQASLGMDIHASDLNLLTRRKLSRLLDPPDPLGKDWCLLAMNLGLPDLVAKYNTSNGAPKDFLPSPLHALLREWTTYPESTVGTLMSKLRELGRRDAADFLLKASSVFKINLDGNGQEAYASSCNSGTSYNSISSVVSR
Serine/threonine-protein kinase Chk2 (Homo sapiens), sequence (O96017 whole entry): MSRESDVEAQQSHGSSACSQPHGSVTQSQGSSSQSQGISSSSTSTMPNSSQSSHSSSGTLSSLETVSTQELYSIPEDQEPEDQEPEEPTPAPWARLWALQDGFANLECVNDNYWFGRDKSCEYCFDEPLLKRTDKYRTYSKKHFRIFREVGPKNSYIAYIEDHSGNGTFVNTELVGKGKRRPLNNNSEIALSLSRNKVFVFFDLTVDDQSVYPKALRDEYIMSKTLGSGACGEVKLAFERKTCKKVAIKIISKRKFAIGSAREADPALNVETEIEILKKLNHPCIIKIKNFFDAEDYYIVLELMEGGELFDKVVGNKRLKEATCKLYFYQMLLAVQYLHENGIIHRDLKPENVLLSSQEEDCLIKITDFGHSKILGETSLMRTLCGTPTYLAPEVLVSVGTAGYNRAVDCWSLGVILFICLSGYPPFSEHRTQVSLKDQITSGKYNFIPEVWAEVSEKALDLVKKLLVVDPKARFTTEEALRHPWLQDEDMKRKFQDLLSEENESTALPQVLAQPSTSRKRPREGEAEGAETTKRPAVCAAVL
MAP kinase-activated protein kinase 2 (Homo sapiens), sequence (P49137 whole entry, looked up): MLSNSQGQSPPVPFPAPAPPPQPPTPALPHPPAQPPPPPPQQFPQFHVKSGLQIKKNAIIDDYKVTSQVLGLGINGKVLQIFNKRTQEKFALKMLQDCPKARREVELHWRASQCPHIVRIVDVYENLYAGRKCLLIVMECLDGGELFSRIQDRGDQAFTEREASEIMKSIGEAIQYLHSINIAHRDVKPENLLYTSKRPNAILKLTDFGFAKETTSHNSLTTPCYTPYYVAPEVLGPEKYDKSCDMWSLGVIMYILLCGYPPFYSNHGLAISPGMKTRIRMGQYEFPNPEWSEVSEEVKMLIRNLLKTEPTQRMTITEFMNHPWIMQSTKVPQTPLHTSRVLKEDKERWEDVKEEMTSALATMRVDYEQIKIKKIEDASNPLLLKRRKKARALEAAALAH
Serine/threonine-protein kinase MARK1 (Homo sapiens), sequence (Q9P0L2 whole entry, looked up): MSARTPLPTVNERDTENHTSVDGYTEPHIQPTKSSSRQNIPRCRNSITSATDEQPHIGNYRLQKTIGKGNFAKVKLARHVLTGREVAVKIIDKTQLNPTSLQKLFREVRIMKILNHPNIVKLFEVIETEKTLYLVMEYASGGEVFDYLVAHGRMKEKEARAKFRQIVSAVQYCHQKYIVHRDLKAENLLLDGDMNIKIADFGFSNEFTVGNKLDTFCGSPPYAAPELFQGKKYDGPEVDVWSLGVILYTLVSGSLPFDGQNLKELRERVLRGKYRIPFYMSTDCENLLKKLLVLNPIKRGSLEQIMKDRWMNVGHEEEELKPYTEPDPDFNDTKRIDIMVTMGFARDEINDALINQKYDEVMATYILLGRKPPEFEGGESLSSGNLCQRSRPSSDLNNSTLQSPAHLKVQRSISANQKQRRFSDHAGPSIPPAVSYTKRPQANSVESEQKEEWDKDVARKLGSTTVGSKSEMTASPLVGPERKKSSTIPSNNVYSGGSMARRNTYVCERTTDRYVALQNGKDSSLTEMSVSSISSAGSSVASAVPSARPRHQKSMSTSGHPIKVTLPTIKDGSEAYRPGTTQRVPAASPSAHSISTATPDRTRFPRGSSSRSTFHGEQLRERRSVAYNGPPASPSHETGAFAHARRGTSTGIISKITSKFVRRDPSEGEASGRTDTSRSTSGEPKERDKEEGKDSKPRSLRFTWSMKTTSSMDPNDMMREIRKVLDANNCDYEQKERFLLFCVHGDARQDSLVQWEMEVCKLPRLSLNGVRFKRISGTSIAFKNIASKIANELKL
MAP kinase-activated protein kinase 3 (Homo sapiens), sequence (Q16644 whole entry, looked up): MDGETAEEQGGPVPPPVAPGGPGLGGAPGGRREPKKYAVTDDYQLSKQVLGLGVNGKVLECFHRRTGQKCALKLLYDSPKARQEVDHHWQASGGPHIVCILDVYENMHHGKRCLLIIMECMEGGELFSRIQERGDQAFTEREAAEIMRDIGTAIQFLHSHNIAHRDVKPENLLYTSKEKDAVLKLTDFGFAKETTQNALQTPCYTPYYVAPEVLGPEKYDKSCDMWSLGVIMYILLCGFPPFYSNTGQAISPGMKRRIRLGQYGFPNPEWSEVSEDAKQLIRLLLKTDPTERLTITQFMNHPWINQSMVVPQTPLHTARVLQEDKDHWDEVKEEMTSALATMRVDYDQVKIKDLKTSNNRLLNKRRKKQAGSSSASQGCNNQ

Row | Structure (SMILES) | inhibition [1] [%] | inhibition [2] [%] | inhibition [3] [%] | inhibition [4] [%] | inhibition [5] [%] | inhibition [6] [%] | inhibition [7] [%] | inhibition [8] [%] | inhibition [9] [%] | inhibition [10] [%] | inhibition [11] [%] | inhibition [12] [%] | inhibition [13] [%] | inhibition [14] [%] | inhibition [15] [%] | inhibition [16] [%] | inhibition [17] [%] | inhibition [18] [%] | inhibition [19] [%] | inhibition [20] [%]
1 | O=C(Nc1n[nH]c2cc(-c3ccc(F)cc3)ccc12)C1CC1 | 5.83 | 2.59 | 3.77 | -0.12 | 1.07 | 8.27 | 10.8 | 6.26 | 6.67 | 9.31 | 9.97 | 1.56 | 0.81 | 4.23 | 4.01 | 9.47 | 8.99 | 3.81 | 5.7 | 2.03
2 | CCCN(CCS(C)(=O)=O)Cc1ccc(-c2ccc3ncnc(Nc4ccc(OCc5cccc(F)c5)c(Cl)c4)c3c2)o1 | 0.76 | 1.58 | 1.84 | 1.01 | 2.17 | 7.57 | 6.58 | 5.44 | 6.1 | 8.24 | 8.65 | 0.95 | 0.44 | 3.34 | 3.18 | 7.91 | 7.63 | 0.08 | 0.29 | -1.25
3 | c1ccc(COc2ccc(Nc3ncnc4ccc(-c5ccco5)cc34)cc2)cc1 | 0.02 | 0.67 | 0.25 | 1.19 | 0.04 | 0.21 | -0.59 | 1.08 | 4.69 | 2.45 | 0.73 | -0.98 | -0.08 | 2.44 | 0.12 | 1.07 | -0.28 | 0.18 | 1.8 | 0.1
4 | COC(=O)Nc1nc2ccc(Oc3ccc(NC(=O)Nc4cccc(Cl)c4)cc3)cc2[nH]1 | -1.94 | 1.3 | 0.37 | 0.3 | -1.27 | -1.18 | -8.11 | 0.39 | 0.53 | 0.42 | -0.2 | -0.66 | 0.75 | -0.07 | -0.56 | 3.71 | 4.53 | 0.33 | 2.88 | 0.27
5 | CCn1c(-c2nonc2N)nc2c(C#CC(C)(C)O)nc(OC[C@H](N)c3ccccc3)cc21 | 6.26 | 4.52 | 8.64 | -0.61 | 4.09 | 2.81 | 9.89 | 4.7 | 11.3 | 2.88 | 4.82 | -2.25 | 1.52 | 0.63 | 2.99 | 1.45 | 2.95 | 2.28 | 27.3 | 4.68
6 | COc1ccc(-c2cc(-c3c[nH]nc3-c3ccccn3)ccn2)cc1 | 6.7 | 3.82 | 3.97 | -2.15 | -3.38 | 3.08 | 6.57 | 3.42 | 4.49 | 5.21 | 6.22 | 2.08 | 0.82 | 2.82 | 2.73 | 6.42 | 14 | 5.2 | 7.25 | 5.15
7 | COc1cc(Nc2nccc(Nc3ccc4c(C)n[nH]c4c3)n2)cc(OC)c1OC | 4.38 | 3.41 | 3.54 | 1.45 | 4.68 | 1.45 | 3.35 | 1.73 | 9.02 | 1.68 | 2.65 | -0.29 | 2.5 | 0.91 | 0.86 | 1.05 | 1.36 | 2.59 | 8.82 | 3.33
8 | COc1ccc(-c2nn3ncccc3c2-c2ccnc(Nc3ccc4c(c3)OCCO4)n2)cc1 | -2.04 | 0.97 | 0.2 | 1.75 | -0.47 | -2.62 | -1.19 | -1.05 | 0.02 | 2.51 | 2.06 | -1.54 | -0.74 | 0.19 | 0.03 | 30.9 | 37 | 0.34 | 2.66 | 3
9 | NC(=O)c1sc(-n2cnc3ccc(C(F)(F)F)cc32)cc1OCc1ccccc1Br | 3.63 | 2.57 | 7.23 | 1.31 | 2.02 | -3.21 | -0.7 | 2.54 | 3.23 | -0.43 | -0.59 | 0.84 | -0.41 | 1.86 | 0.94 | 4.27 | 4.34 | 2.69 | 4.02 | 0.94
10 | NS(=O)(=O)c1ccc(N/N=C2\C(=O)Nc3ccc4ncccc4c32)cc1 | 7.93 | 4.26 | 18.3 | 1.9 | 2.53 | 7.46 | 41.1 | 5 | 26.3 | 10.9 | 63 | -1.4 | 7.76 | 0.89 | 1.9 | 2.79 | 3.84 | 12.8 | 52.9 | 8.25
11 | CC1=C(C(=O)Nc2cc(Cl)c3[nH]ncc3c2)C(c2ccc(C(F)(F)F)cc2)CC(=O)N1 (stereo not given) | 1.21 | 1.82 | 4.42 | -0.37 | 0.15 | 8.32 | 11.4 | 6.46 | 7.48 | 9.05 | 10 | 3.55 | 2.36 | 4.51 | 4.3 | 9.27 | 9.12 | 3.77 | 6.87 | 3.36
12 | COC(=O)c1sc(-n2cnc3cc(OC)c(OC)cc32)cc1OCc1ccccc1C(F)(F)F | 5.27 | 4.25 | 11.3 | 1.9 | 11.2 | 1.72 | 2.67 | 3.73 | 4.65 | 0.08 | 1.94 | 2.16 | 0.62 | 1.81 | 1.73 | 4.86 | 5.46 | 2.71 | 6.82 | 2.38
